This note sets out measurements from PubChem BioAssay (NCI).

Compounds without any hit were thinned out: in the full panel of roughly 83,000, 20% have a hit.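 Cell lines were cultured in 96-well plates, exposed to a single compound concentration, and assessed for percent growth 48 hours later.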 Values without a mark were called inactive. Calls of active or inactive are those of the source.

This assay has as its system RPMI-8226 leukemia. The assay can be described thus: NCI-60 one-dose screen, 48 h (100 = growth as untreated, 0 = no growth, -100 = all killed). The following applies: 10 µM. On the procedure:
Growth inhibition of the RPMI-8226 human tumor cell line is measured as a screen for anti-cancer activity. Cells are grown in 96 well plates and exposed to the test compound for 48 hours. Compounds are tested at a single concentration, which is 10^-5 M for most compounds. The reported endpoint is percent growth (GI% or GIPRCNT), where numbers from 0 - 100% represent growth inhibition, and numbers from -100% - 0 represent cell death. For example, a value of 40 represents 60% growth inhibition. A value of 0 means no net growth occurred over the course of the experiment. A value of -40 indicates 40% of cells at the beginning of the experiment died by the end of the experiment. A value of -100 means all cells are dead at the end of the experiment.
NCI-60 Human Tumor Cell Lines Screen was performed using the standard one-dose NCI protocol, which is described in more detail at https://dtp.cancer.gov/discovery_development/nci-60/default.htm.
Compounds with GIPRCNT values below 10 were considered active. Activity score was based on GIPRCNT using the following formula: […]
Score is 0 for GIPRCNT values of 100 or above, 50 for GIPRCNT values of 0, and 100 for GIPRCNT values of -100.
As for `COc1ccc2c(c1)N(CCO)C1=C(C(=O)OC1)C2c1ccccc1` (stereo not given), the growth is 22%.
To `CCN(CC)CCSCCN(CC)CC` belongs 105%.
For the compound `CCCN(CCC)CCC(O)c1cc2c(c3ccccc13)CCCC2` (stereo not given), the growth was 86.1%.
With `CN(C)CCN=c1nc2c(c(N)n1-c1ccccc1)c(=S)n(-c1ccccc1)c(=S)n2-c1ccccc1`, the growth is -4.61% (active).
With `c1ccc2c(c1)oc1c3c(ccc12)NCCC3`, the growth is 93.8%.
In the case of `Cc1cc(N(CCCNc2ccnc3cc(Cl)ccc23)Cc2ccc3c(c2)OCO3)nc(N2CCOCC2)n1`, the growth was -29.6% (active).
Regarding `COc1ccc(-c2csc(NC(=O)CSc3nc(C)c(-c4ccccc4)n3Nc3ccccc3)n2)cc1`, the growth is 30.7%.
On to `COc1ccc2c(c1)sc1nc(-c3ccccc3)c(-c3cccnc3)n12`, for which the growth is 79%.
In the case of `N#CC1=C(Nc2ccccc2Cl)SC(c2ccccc2O)NC1=O` (stereo not given), the growth was 97.1%.
Consider `COc1ccc(/C=C2/CN(C(=O)c3ccccc3F)C/C(=C\c3ccc(OC)cc3)C2=O)cc1`, for which the growth was -19% (active).
Consider `O=C1/C(=C\c2ccc(F)cc2)CN(C(=O)c2ccc([N+](=O)[O-])cc2)C/C1=C\c1ccc(F)cc1`, for which the growth is -13.3% (active).
As for `CN(C)CC(O)c1ccc2cc(Br)c3ccccc3c2c1` (stereo not given), the growth was 56.1%.
As to `COc1cc(Cc2cc(-c3ccc(Cl)cc3)n[nH]c2=O)ccc1O`, the growth is 47.9%.
To `CCN(CC)CCC(CNc1c(C)cnc2cc(Cl)ccc12)c1ccc(Cl)cc1` (stereo not given) belongs 44%; to `COc1ccc(/C=C/C(=O)Nc2ccc(-c3nc4ccc(F)cc4s3)cc2)cc1`, 75.4%; to `CC/C(=N\N=C(/CC)c1ccc(Br)cc1)c1ccc(Br)cc1`, 93.9%.
As for `COc1ccccc1/C=C/C(=O)c1ccccc1`, the growth was -36.2% (active).
As to `CCN(CC)CCNc1ccc(CO)c2oc3cc(Cl)ccc3c(=O)c12`, the growth is 85.7%.
As for `C[N+](C)(C)c1ncnc2nc[nH]c12`, the growth is 103%.
Consider `CCN(CC)CCCC(C)Nc1ccc2ccc(Cl)cc2n1` (stereo not given), for which the growth was 97.3%.
`COc1cc(-c2cc(/C=C3\C(=O)Nc4ccc(Cl)cc43)[nH]n2)cc(OC)c1OC`: the growth is -18.3% (active).
To `CCc1ccc2c(c1)N(CCO)C1=C(C(=O)OC1)C2c1ccccc1` (stereo not given) belongs 101%.
In the case of `CCN(CC)CCC(=O)Nc1cccc2c1C(=O)c1c(c(O)c3ccccc3c1O)C2=O`, the growth was 33.2%.
To `CCOC(=O)C(=Cc1ccc(Br)cc1)C(=O)OCC` belongs -34.3% (active).
As for `ClCCOCCn1cnc2c(Cl)nc(Cl)nc21`, the growth was 93.1%.
In the case of `Nc1c(C(=O)Nc2cccc(F)c2)sc2nc3c(cc12)C(=O)CCC3`, the growth was 43.1%.
Consider `Cc1ccc(-c2nc(/C=C3/C(=O)N(C)c4ccc(F)cc43)c3ccccn23)cc1`, for which the growth is 115%.
Turning to `CC1(C)CCC(=NNC(N)=S)CC1`, the growth is 103%.
In the case of `Cc1cc(O)c(C(C)(C)C)cc1Sc1cc(C(C)(C)C)c(O)cc1C`, the growth is 12.8%.
In the case of `CSc1nn(-c2ccccc2)c2ncnc(Oc3ccc(C)cc3)c12`, the growth is 92.4%.
In the case of `O=C1/C(=C/c2ccc([N+](=O)[O-])o2)Oc2ccccc21`, the growth is -0.688% (active).
`CC(=O)c1nc2ccccc2n1CCNC(N)=O`: the growth is 32%.
In the case of `CCCCCCCCCCCCCCCCCCOCC(COCCOCC[N+]1(CCCCCC(=O)[O-])CCCC1)Oc1ncccn1` (stereo not given), the growth is 2.22% (active).
Take `COc1ccc(/C=C2/CN(CCC#N)C/C(=C\c3ccc(OC)cc3)C2=O)cc1`: the growth is -17.2% (active).
For the compound `C/C(N)=C(\C#N)C(=O)c1ccccc1`, the growth was 99.2%.
Consider `Clc1ccc(Nc2ccnc(NCCNc3ccnc4cc(Cl)ccc34)n2)cc1`, for which the growth is -48.9% (active).
`CC(=O)c1cc(Cl)ccc1O`: the growth is 105%.
Regarding `CCCCC(CCCCCC(CCCC)NCc1ccc2c(c1)OCO2)NCc1ccc2c(c1)OCO2` (stereo not given), the growth was -59.2% (active).
Regarding `COc1cc(Nc2ncnc(Nc3ccc4c(n3)NC(=O)C(C)(C)O4)n2)cc(OC)c1OC`, the growth was 20.6%.
Consider `C#Cc1ccc(-n2c(/C=C/c3ccc4ccccc4n3)nc3ncccc3c2=O)cc1`, for which the growth is -27.7% (active).
